Rows were chosen to be rich in hits. Some 2.4% of all compounds tested hit in one or more screens of this group.
AmpC det inh = inhibitors of E. coli AmpC beta-lactamase with detergent. P00811. purified AmpC, nitrocefin hydrolysis with detergent. Potency, µM (series often up to 28.7 µM), for inactives: at the highest dose activity change, negative = inhibition. 71,000 tested, 0.09% active. AID 584; active means well fitted curve in the direction sought with a large enough effect; inconclusive means small, poorly fitted or top-dose-only effect; further: on the % scale 0 is the no-effect control and ±100 the full control effect
Target sequence (P00811 whole entry, looked up): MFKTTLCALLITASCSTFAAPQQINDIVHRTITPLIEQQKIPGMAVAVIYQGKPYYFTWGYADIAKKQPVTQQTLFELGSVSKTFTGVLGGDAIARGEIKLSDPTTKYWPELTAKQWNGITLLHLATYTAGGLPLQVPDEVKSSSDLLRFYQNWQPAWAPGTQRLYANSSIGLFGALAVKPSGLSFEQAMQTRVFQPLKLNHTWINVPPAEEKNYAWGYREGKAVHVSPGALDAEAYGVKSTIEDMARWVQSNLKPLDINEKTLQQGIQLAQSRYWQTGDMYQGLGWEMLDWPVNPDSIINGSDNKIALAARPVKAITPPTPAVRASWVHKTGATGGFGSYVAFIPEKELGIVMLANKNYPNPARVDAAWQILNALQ
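E. coli AmpC (5.3 nM) in 20 mM phosphate pH 7.0 with 0.01% Triton X-100, preincubated 15 min RT with compound; nitrocefin (2 uL of 800 uM stock) hydrolysis followed by 480 nm absorbance every 20 s over 4 min.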
Prx2 Sm inh = blocks S. mansoni peroxiredoxin 2 enzymatic activity; S. mansoni Prx2 activity coupled to TGR/GSH (TGR is thioredoxin glutathione reductase), NADPH fluorescence loss, qHTS; Potency, µM; 65,000 tested, 0.07% active
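Coupled assay in which S. mansoni TGR passes NADPH reducing equivalents via glutathione to Prx2, which reduces H2O2. Compounds were preincubated 15 min at room temperature with 25 nM TGR/50 nM Prx2 mix. Kinetic NADPH fluorescence loss (ex 365/em 450 nm) was monitored.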
Anthrax LT inh = anthrax lethal toxin internalization inhibition; AID 912; 70,000 tested, 0.67% active; Cells, anthrax lethal toxin internalization, FRET ratio (460/530); Potency, µM (top dose mostly 40 µM), for the others: at the top dose activity change, negative = inhibition, usual class: inhibitors; further: on the % scale 0 is the no-effect control and ±100 the full control effect; nearly all actives have a fitted effect of over 50% in size
AmpC inh no det = blocks E. coli AmpC beta-lactamase in absence of detergent; AmpC nitrocefin hydrolysis, absorbance 480 nm, no detergent; Potency, µM (series often up to 28.7 µM), for inactives: at the top dose activity change, negative = inhibition; 71,000 tested, 1.8% active; AID 585; further: % of control where 0% means no effect
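Enzyme, pH 7.0 phosphate. Compound titrations were pre-incubated with AmpC for 15 min at room temperature before nitrocefin (stock 800 uM) addition; product formation was recorded at 480 nm every 20 s for 4 min.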
* marks the source's active call; other numbers are inactive results; ? = inconclusive; · = no result given; [ ] = dose if it differs, or a comment. Unless noted, the call rests on the fitted dose curve. Potency means the concentration at half of the fitted maximal effect.

SMILES	AmpC det inh	Prx2 Sm inh	Anthrax LT inh	AmpC inh no det
O=C(CN1CCN(Cc2ccc(F)cc2)C1=O)NCc1cccs1	11%	>57	-9%	13%
CC[C@@H]1[C@H]2CCCCN3[C@@H]2[C@@H](C[C@H]3[C@@H]2C[C@H](C)C(=O)O2)[C@@H]2[C@H]1OC(=O)[C@H]2C	-4%	>57	?	58%
O=C(CN1CC(c2ccccc2)CC1=O)NCc1ccc(F)cc1 (stereo unspecified)	11%	>57	-8%	4µM*[single pt active]
COc1cccc(-c2nc(NC3CC3)c3ccccc3n2)c1	0%	>57	?	2%
COc1ccc2nc3sc(C(=O)NCc4cccs4)c(N)c3cc2c1	28%	>57	2%	13µM*
COCCn1c(=O)cnc2cnc(Nc3cccc(OC)c3)nc21	3%	>57	?	20%
O=C(COc1ccc(Cl)cc1)Nc1nc(-c2cccs2)cs1	1%	>57	10µM*	?
CCCCNc1cc(=O)n(C)c(=O)[nH]1	11%	>57	6%	4µM*[single pt active]
COc1ccc(NC(=O)CN2CC(c3ccccc3)CC2=O)cc1OC (stereo unspecified)	13%	>57	1%	4µM*[single pt active]
CCCCn1c(NCCO)nc2ccccc21	7%	>57	1%	3.2µM*[single pt active]
CCOC(=O)c1c(NC(=O)CN2CCN(c3ccccn3)CC2)sc2c1CCCC2	-12%	>57	-11%	12%
O=C(CN1CC(c2ccccc2)CC1=O)Nc1ccc2c(c1)OCO2 (stereo unspecified)	9%	>57	-3%	17%
O=C1OC2(c3ccc(O)cc3Oc3cc(O)ccc32)c2c1c(-c1ccccc1)c(-c1ccccc1)c(-c1ccccc1)c2-c1ccccc1	-5%[5.75 µM]	>57	?	2.5µM*
O=C(c1cc(C(F)(F)F)cc(C(F)(F)F)c1)N1CCC2(CC1)CCN(c1ccncc1)CC2	-2%	>57	?	69%
CCCCCCCCCCCC1=C(O)C(=O)C=C(O)C1=O	-14%	>57	?	4µM*
N#Cc1c(NC(=O)CSc2ncnc3sccc23)oc(-c2ccco2)c1-c1ccco1	12%	>57	?	7.9µM*
O=C(CSc1nnc(Cc2ccccc2)o1)N1CCCc2ccccc21	12%	>57	4%	28%
CCCCn1c(NCc2ccccc2O)nc2ccccc21	14%	>57	-13%	4µM*[single pt active]
O=C(Cc1ccccc1)Nc1nc(-c2cccs2)cs1	-2%	>57	?	?
Cc1cccc(CCNC(=O)CN(C)S(=O)(=O)c2ccc3c(c2)c(=O)n(C)c(=O)n3C)c1	14%	>57	-10%	4µM*[single pt active]
O=C(C1CCC(CNc2c(N3CCCCC3)c(=O)c2=O)CC1)N1CCN(c2ccccn2)CC1 (stereo unspecified)	11%	>57	-1%	4µM*[single pt active]
Cc1cnc(CNc2nc(-c3ccc(C(=O)N(C)C)cc3)nc3ccccc23)cn1	9%	>57	9%	65%
CCCCCc1cc(O)cc(O)c1	10%	·	?	-8%
CCCn1c(NCc2cc(C)ccc2O)nc2ccccc21	1%	·	-18%	3%
COCCNC(=O)[C@H](C)/C=C(\c1cccnc1)C(NC(=O)OCc1ccccc1)c1ccc(C(=O)OC)cc1 (stereo partly specified)	14%	·	-5%	132%
SMILES	AmpC det inh	Prx2 Sm inh	Anthrax LT inh	AmpC inh no det
O=C(c1csnn1)N1CCC2(CC1)CN(c1cccc(-c3ccccc3)c1)C2	-2%	>57	-15%	127%
CCOC(=O)CNc1c(N2CCN(c3ccccn3)CC2)c(=O)c1=O	10%	>57	-5%	4µM*[single pt active]
C=CC1=C(C)C2=Cc3c(C=C)c(C)c4[n]3[Sn+2][n]3c(c(C)c(CCC(=O)O)c3=CC3=NC(=C4)C(C)=C3CCC(=O)O)=CC1=N2	1%	>57	-12%	21%
CCOc1ccc(N(CC(=O)Nc2ccc(C)cc2)S(=O)(=O)c2c(C)noc2C)cc1	7%	>57	?	3%
CCn1c(SCC(=O)Nc2oc(-c3ccccc3)c(-c3ccccc3)c2C#N)nnc1-c1ccco1	-3%	>57	?	?
CCOc1ccc(N(CC(=O)N2CC=C(c3ccccc3)CC2)S(=O)(=O)c2c(C)noc2C)cc1	11%	>57	?	4µM*[single pt active]
COc1ccc(N(CC(=O)N2CC=C(c3ccccc3)CC2)S(=O)(=O)c2c(C)noc2C)cc1	13%	>57	?	4µM*[single pt active]
O=C(Cn1c(NCCCO)nc2ccccc21)c1cccs1	8%	>57	7%	3.2µM*[single pt active]
Cc1ccc(CCNC(=O)CCNS(=O)(=O)c2ccc3c(c2)c(=O)n(C)c(=O)n3C)cc1	10%	>57	2%	39%

Source: PubChem BioAssay
